The source of these data is PubChem BioAssay AID652115 (Broad Institute, 2013).

The structures appear in SMILES notation. Several values for one entry are separate records, joined by “and”; a condition that tells them apart may be missing. Identical values can stand only once. In all, about 330,000 compounds went through this assay and about 3,800 (1.2%) were called active. Cut-off read from the data, not from the text of the source: active = inhibition above about 15%; inconclusive = no clear call, values can overlap the other calls; inactive = below that. What follows is part of a selection rich in actives, with near analogues and random picks from the rest.

Sequence of NAD-dependent protein deacylase sirtuin-5, mitochondrial (Homo sapiens) (Q9NXA8 whole entry, looked up): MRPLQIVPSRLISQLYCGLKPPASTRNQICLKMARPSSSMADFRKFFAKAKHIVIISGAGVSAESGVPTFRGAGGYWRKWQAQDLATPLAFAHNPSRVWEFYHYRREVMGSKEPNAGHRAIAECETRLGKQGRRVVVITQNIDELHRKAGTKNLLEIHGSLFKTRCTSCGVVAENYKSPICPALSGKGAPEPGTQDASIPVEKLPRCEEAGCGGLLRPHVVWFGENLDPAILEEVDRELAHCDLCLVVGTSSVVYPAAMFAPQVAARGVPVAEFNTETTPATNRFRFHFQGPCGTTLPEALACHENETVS

This assay concerns the target NAD-dependent protein deacylase sirtuin-5, mitochondrial (Homo sapiens) (UniProt Q9NXA8). Briefly: blockers of sirtuin-5 deacylase activity – biochemical, fluorescence imaging, single point, set 5, primary screen (AID 652115). The settings on record: Purified SirT5, succinyl-peptide AMC, trypsin-coupled fluorescence; at 15 µM; hits give high values.
With `COc1ccc2c3c(n(C)c2c1)[C@H](CO)N(S(=O)(=O)c1ccc(C)cc1)CC31CN(C(=O)c2ccccn2)C1`, the inhibition – broadly, the drop in the measured response relative to a control, in per cent – is 1.96% (inactive). For the compound `COc1cccc(/C=C2/SC(=S)N(CC(=O)NC3C=CS(=O)(=O)C3)C2=O)c1` (stereo not given), the inhibition is 7.07% (inactive). As to `O=C(C[C@H]1CC[C@@H]2[C@H](COC[C@H](O)CN2S(=O)(=O)c2ccc(Cl)cc2)O1)N[C@@H]1CCN(Cc2ccccc2)C1`, the inhibition was 0.669% (inactive). Take `COCC(=O)Nc1ccc2c(c1)C(=O)N(C)C[C@@H](OC)[C@@H](C)CN(C(=O)Cc1ccccn1)[C@@H](C)CO2`: the inhibition is -3.53% (inactive). As to `CCOC(=O)c1c(NC(=O)C(C)Sc2c[nH]c3ccccc23)sc2c1CCC2` (stereo not given), the inhibition was 0.63% (inactive).

As to `C[C@@H]1CN([C@H](C)CO)C(=O)c2cc(-c3cccc(F)c3)cnc2O[C@@H]1CN(C)C`, the inhibition is 21.7% (active). As to `Cc1nn(-c2ccccc2)c2c1c(C)c(CCC(=O)NCC1CCCO1)c(=O)n2C` (stereo not given), the inhibition was 39.7% (active).

Regarding `CCOC(=O)c1cnc2nc(SCc3ccccc3Cl)[nH]n2c1=O`, the inhibition was -0.638% (inactive). As for `CCNC(=O)C[C@H]1CC[C@@H]2[C@H](COC[C@H](O)CN2S(=O)(=O)c2ccc(Oc3ccccc3)cc2)O1`, the inhibition is -0.497% (inactive). As to `Cc1ccc(S(=O)(=O)N(C)C[C@@H]2OCc3ccccc3-c3c(n(C)c4ccccc34)C(=O)N([C@@H](C)CO)C[C@@H]2C)cc1`, the inhibition was 17.7% (active). With `CNC(=O)C[C@H]1CC[C@H]2[C@H](COc3ccc(NC(=O)c4cccc(F)c4)cc3C(=O)N2C)O1`, the inhibition is -1.94% (inactive) and 2.58% (inactive). For `C[C@H](CO)N1C[C@H](C)[C@H](CN(C)Cc2ccc(C(F)(F)F)cc2)Oc2ccc(NS(C)(=O)=O)cc2C1=O`, the inhibition was 21.5% (active). With `CN1CCN(C(=O)C[C@H]2CC[C@@H](NC(=O)c3ccc4c(c3)OCO4)[C@H](CO)O2)CC1` the figure was 1.96% (inactive); with `C[C@H](CO)N1C[C@H](C)[C@@H](CN(C)Cc2ccc(C(=O)O)cc2)Oc2ccc(NC(=O)Cn3cnnn3)cc2CC1=O`, 0.832% (inactive); with `CCNC(=O)C[C@@H]1CC[C@@H]2[C@H](COc3ccc(NS(=O)(=O)c4ccccc4C)cc3C(=O)N2C)O1`, -4.85% (inactive).

Take `C[C@H]1CN([C@@H](C)CO)S(=O)(=O)c2ccc(C#Cc3ccccc3)cc2O[C@H]1CN(C)S(=O)(=O)c1cn(C)cn1`: the inhibition was 2.56% (inactive). Take `CCCNC(=O)C[C@H]1C[C@H]2c3cc(NC(=O)COC)ccc3O[C@H]2[C@H](CO)O1`: the inhibition was -2.28% (inactive). With `COc1cccc(C(=O)Nc2nc3ccc(S(C)(=O)=O)cc3s2)c1`, the inhibition was -3% (inactive). `COCC(=O)Nc1ccc2c(c1)OC[C@@H](C)N(C(=O)c1cnccn1)C[C@H](C)[C@H](OC)CN(C)C2=O`: the inhibition was -3.74% (inactive).

Turning to `O=C(Nc1nnc(C2CC2)s1)c1cc(Cl)sc1Cl`, the inhibition is -1.4% (inactive).
